Data as given in the supplement of paper PMC8183993.
“And” between values parts separate entries of the source, which are not always exact repeats. Equal entries are not always repeated. Structures can show the parent of a compound that is named as a salt. ± gives the standard deviation of the averaged measurements. Over roughly 3,200 compounds, “nuclei count (viability) relative to DMSO” has its median near 99; the lowest 2% begin near 16. The sample as a whole holds a higher share of the lowest values than the screen did.

These molecules were tested on U2OS (assay: nuclei count (viability) relative to DMSO (% of DMSO); higher = more viable cells). Conditions: 10 µM; 24 h.
Description: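 Primary image-based screen in U2OS cells: compounds at 10 uM for 24 h, then a 1 h o-propargyl-puromycin (OPP) pulse, click labelling, and high-throughput microscopy. Mean cytoplasmic OPP intensity and nuclei count were normalised to DMSO wells within each plate (DMSO = 100) and averaged over triplicate plates.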

**Q.** Which nuclei count does the source give for `CCOc1cc(N2CCC(O)CC2)ccc1Nc1ncc2c(n1)N(C)c1ccccc1C(=O)N2C` here?
**A.** 95.5

**Q.** For `COc1cc(N2CCC(N)CC2)ccc1Nc1ncc(Cl)c(-c2c[nH]c3ccccc23)n1`, which nuclei count is on record?
**A.** 7.03

**Q.** `CNC(=O)c1ccccc1Nc1nc(Nc2ccc(N3CCOCC3)cc2OC)ncc1Cl` was tested. Which nuclei count did it give?
**A.** 38.9 ± 1.6

**Q.** `CN(C(=O)c1ccc(F)cc1C(F)(F)F)C1CCN(c2nnc(-c3ccnn3C)c3ccccc23)CC1` was tested. Which nuclei count did it give?
**A.** 101

**Q.** Which nuclei count does the source give for `C1=N/C2=N/c3ccc(OCCN4CCCC4)c(c3)COC/C=C/COCc3cccc(c3)C(=C1)N2` [Pacritinib (SB1518)] here?
**A.** 16.7

**Q.** How did the nuclei count turn out when `Cn1c(CNc2ccc(C(=N)N)cc2)nc2cc(C(=O)N(CCC(=O)O)c3ccccn3)ccc21` [BIBR 953 (Dabigatran etexilate, Pradaxa)] was run?
**A.** 108

**Q.** How did the nuclei count turn out when `N=C(N)NC(=N)Nc1ccccc1` [1-Phenylbiguanide hydrochloride] was run?
**A.** 95.6

**Q.** With `CN(C)CCCn1cc(C2=C(c3c[nH]c4ccccc34)C(=O)NC2=O)c2ccccc21` as the molecule, how does the nuclei count read?
**A.** 55.6 and 47.3

**Q.** For `Cn1cc(C2=C(c3cn(CCCSC(=N)N)c4ccccc34)C(=O)NC2=O)c2ccccc21` [Ro 31-8220 mesylate], which nuclei count is on record?
**A.** 10.6

**Q.** With `Cn1cc(C2=C(c3cn(CCCSC(=N)N)c4ccccc34)C(=O)NC2=O)c2ccccc21` [Ro 31-8220 Mesylate] as the molecule, how does the nuclei count read?
**A.** 29.7

**Q.** How did the nuclei count turn out when `Cn1cc(C2=C(c3ccc(Cl)cc3Cl)C(=O)NC2=O)c2ccccc21` was run?
**A.** 94.8 and 92.7

**Q.** Which nuclei count does the source give for `O=C(O)CCC/C=C\C[C@@H]1CO[C@H](C(F)(F)F)O[C@@H]1c1ccccc1O` here?
**A.** 102

**Q.** `O=C(O)CNC(=O)C(CS)Cc1ccccc1` (racemic) [DL-Thiorphan] was tested. Which nuclei count did it give?
**A.** 113

**Q.** For `CNC(C)C1CCC(N)C(OC2C(N)CC(N)C(OC3OCC(C)(O)C(NC)C3O)C2O)O1` (stereo not drawn) [Gentamycin sulfate (Gentacycol)], which nuclei count is on record?
**A.** 79.5

**Q.** With `CC(C)c1noc(N2CCC(COc3ccc(-c4ccc(S(C)(=O)=O)cc4)nc3)CC2)n1` as the molecule, how does the nuclei count read?
**A.** 109

**Q.** `C=C(NC(=O)C(=C)NC(=O)c1csc(C2=N[C@@H]3c4csc(n4)[C@H]4NC(=O)c5csc(n5)[C@H]([C@](C)(O)[C@@H](C)O)NC(=O)[C@H]5CSC(=N5)/C(=C/C)NC(=O)[C@H]([C@@H](C)O)NC(=O)c5csc(n5)[C@]3(CC2)NC(=O)[C@H](C)NC(=O)C(=C)NC(=O)[C@H](C)NC(=O)[C@H]([C@@H](C)CC)N[C@@H]2C=Cc3c([C@H](C)O)cc(nc3[C@H]2O)C(=O)O[C@@H]4C)n1)C(N)=O` [Thiostrepton] was tested. Which nuclei count did it give?
**A.** 16.2

**Q.** Which nuclei count does the source give for `CC(=O)OC[C@H]1O[C@@H]([S-])[C@H](OC(C)=O)[C@@H](OC(C)=O)[C@@H]1OC(C)=O.CCP(CC)CC.[Au+]` [Auranofin] here?
**A.** 13.4

**Q.** For `CCN(C(=O)CO)[C@H]1CN(/C(=N\C#N)Nc2cccc(OC(F)F)c2)N=C1c1ccc(Cl)c(Cl)c1`, which nuclei count is on record?
**A.** 111

**Q.** `CN1CCN(c2nc(C3=C(c4c[nH]c5ccccc45)C(=O)NC3=O)c3ccccc3n2)CC1` [Sotrastaurin (AEB071)] was tested. Which nuclei count did it give?
**A.** 95.2 ± 3.4

**Q.** How did the nuclei count turn out when `O=C(/C=C/c1ccc(O)cc1)CC(=O)/C=C/c1ccc(O)cc1` [bis-demethoxycurcumin] was run?
**A.** 93.2

**Q.** Which nuclei count does the source give for `CC(=O)NCC(=O)N1[C@@H]2CC[C@H]1c1ccc(Nc3ncc(C(F)(F)F)c(NC4CCC4)n3)cc12` here?
**A.** 16.4

**Q.** Which nuclei count does the source give for `C=CC(=O)Nc1cccc(Nc2nc(Nc3ccc(N4CCN(C(C)=O)CC4)cc3OC)ncc2C(F)(F)F)c1` here?
**A.** 57.6

**Q.** How did the nuclei count turn out when `C=CC(=O)Nc1cccc(Nc2nc(Nc3ccc(NC4CN(CCF)C4)cc3OC)ncc2C(F)(F)F)c1` was run?
**A.** 20.7

**Q.** For `COc1ccc(Br)cc1S(=O)(=O)NC(=O)/C=C/c1ccccc1Cc1ccc2ccccc2c1`, which nuclei count is on record?
**A.** 104

**Q.** For `O=C1c2ccccc2-c2nc3nonc3nc21`, which nuclei count is on record?
**A.** 44

**Q.** With `CCCCCCCCc1ccc(CCC(N)(CO)CO)cc1` [Fingolimod (FTY720)] as the molecule, how does the nuclei count read?
**A.** 18.9 ± 0.71

**Q.** `CCCCCCCc1ccc(CCc2cccc(O)c2C(=O)O)cc1` was tested. Which nuclei count did it give?
**A.** 7.35

**Q.** `CCCCCCCCc1ccc(-c2ccc(C(=O)O)cc2)cc1` was tested. Which nuclei count did it give?
**A.** 108

**Q.** `CC(C)=CCC/C(C)=C/CC/C(C)=C/CSCC(=O)O` [Farnesylthioacetic acid] was tested. Which nuclei count did it give?
**A.** 97.9

**Q.** Which nuclei count does the source give for `C1COC(NC(C2CC2)C2CC2)=N1` [Rilmenidine hemifumarate] here?
**A.** 103

**Q.** With `C1COC(NC(C2CC2)C2CC2)=N1` [Rilmenidine] as the molecule, how does the nuclei count read?
**A.** 93.6

**Q.** For `CC(C)(C)c1ccc(S(=O)(=O)/C=C/C#N)cc1`, which nuclei count is on record?
**A.** 43.7

**Q.** How did the nuclei count turn out when `COc1cc([C@@H]2c3cc4c(cc3[C@@H](O[C@@H]3O[C@@H]5CO[C@@H](c6cccs6)O[C@H]5[C@H](O)[C@H]3O)[C@H]3COC(=O)[C@H]23)OCO4)cc(OC)c1O` [Teniposide (Vumon)] was run?
**A.** 15.5

**Q.** `COc1cc([C@@H]2c3cc4c(cc3[C@@H](O[C@@H]3O[C@@H]5CO[C@@H](C)O[C@H]5[C@H](O)[C@H]3O)[C@H]3COC(=O)[C@H]23)OCO4)cc(OC)c1O` [Etoposide (VP-16)] was tested. Which nuclei count did it give?
**A.** 50.9

**Q.** `COc1cc([C@@H]2c3cc4c(cc3[C@@H](O[C@@H]3O[C@@H]5CO[C@@H](C)O[C@H]5[C@H](O)[C@H]3O)[C@H]3COC(=O)[C@H]23)OCO4)cc(OC)c1O` [Etoposide] was tested. Which nuclei count did it give?
**A.** 44.3 ± 2

**Q.** With `CC[C@H](CO)Nc1nc(Nc2cccc(-c3ccccn3)c2)c2ncn(C(C)C)c2n1` [(R)-DRF053 dihydrochloride] as the molecule, how does the nuclei count read?
**A.** 76.2

**Q.** How did the nuclei count turn out when `CC(Oc1ccc(O)cc1)(P(=O)(O)O)P(=O)(O)O` was run?
**A.** 105 ± 0.12

**Q.** `CO[C@@H]1[C@H](O)[C@@H](CO)O[C@H]1n1cnc2c(NC3CCCCC3)ncnc21` was tested. Which nuclei count did it give?
**A.** 102
